DAX1 inh-1 = inhibitors of DAX1 repression of SF-1 activated StAR promoter. inhibition, % at 6.8 µM. AID 652010. HEK293T StAR-luciferase reporter, SF-1/DAX-1 repression relief. 1.1% of 370,000 active;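 active means inhibition above the mean over all tested compounds plus 3 SD, cut at about 3.6% in these data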;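 further: higher inhibition means more luminescence from relief of DAX-1 repression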
PolyA inhibitor = yeast polyadenylation inhibition | S. cerevisiae SKY197-pL101 polyadenylation reporter, beta-gal luminescence; efflux-impaired pdr1/pdr3 knockout yeast; score 100 = 6 SD above DMSO | activity score, % at 12 µM | 0.02% of 300,000 active;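 active means lowest replicate activity score at least 50, where 100 means six control SD above control mean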;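 further: yeast exposed to compound for 9 h at 30 °C; higher score means more reporter readthrough which indicates perturbed polyadenylation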
hcDAF12 agonist = activators of H. contortus DAF-12 nuclear receptor | HEK293 hcDAF-12 lit1-tk-luc reporter, luminescence; 0% DMSO, 100% Δ7-dafachronic acid | activation, % at 6.8 µM | 1.4% of 370,000 active | AID 652067;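 active means activation above the mean of all tested compounds plus 3 SD, cut at about 5.5% in these data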
ssDAF-12 act = S. stercoralis DAF-12 activation, primary screen; HEK293 ssDAF-12/GRIP1 lit1-tk-luc reporter, luminescence; % of 3 µM dafachronic acid response; activation, % at 6.8 µM; 1% of 370,000 active;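 active means activation above the mean over all tested compounds plus 3 SD, cut at about 0.9% in these data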
DAX1 inh-2 = inhibitors of human orphan nuclear receptor DAX1 (NR0B1); P51843; inhibition, % at 6.75 µM; 0.99% of 340,000 active; HEK293 Gal4-DAX1 luciferase reporter, luminescence; AID 504766;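 active means inhibition above the mean over all tested compounds plus 3 SD, cut at about 4.2% in these data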;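 further: inhibition shows as a rise in luminescence from relieved DAX1 repression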
Target sequence (P51843 207-470 limits assumed): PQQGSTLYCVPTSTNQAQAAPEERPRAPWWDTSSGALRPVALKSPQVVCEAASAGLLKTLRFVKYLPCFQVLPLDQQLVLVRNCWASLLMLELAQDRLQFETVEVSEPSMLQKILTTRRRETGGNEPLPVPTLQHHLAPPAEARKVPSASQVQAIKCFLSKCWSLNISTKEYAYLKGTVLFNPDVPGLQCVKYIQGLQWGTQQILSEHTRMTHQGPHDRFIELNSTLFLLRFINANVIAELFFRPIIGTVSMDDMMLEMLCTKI
hgDAF-12 ag = agonists of H. glycines DAF-12 nuclear receptor. 1.8% of 370,000 active. activation, % at 6.8 µM. HEK293 GAL4-hgDAF12 UAS-luciferase reporter, agonist luminescence; normalized to butyrate control;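 active means activation above a cutoff set at the mean of all screened compounds plus 3 SD, cut at about 10% in these data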
Numbers stand for hits. Most compounds without a hit are left out; they make up all but 4.1% or so of the library.

How did NC(=O)CCn1c(C(=O)c2cccc([N+](=O)[O-])c2)c2ccccc2[n+]1[O-] do in these assays?
DAX1 inh-1: inactive; PolyA inhibitor: inactive; hcDAF12 agonist: inactive; ssDAF-12 act: 1.1; DAX1 inh-2: inactive; hgDAF-12 ag: inactive

How did COc1ccc2nc(/N=C\N(C)C)sc2c1 do in these assays?
DAX1 inh-1: inactive; PolyA inhibitor: inactive; hcDAF12 agonist: inactive; ssDAF-12 act: inactive; DAX1 inh-2: inactive; hgDAF-12 ag: inactive

How did O=C(c1ccc2c(=O)n(Cc3ccccc3Cl)c(=S)[nH]c2c1)N1CCCC1 do in these assays?
DAX1 inh-1: inactive; PolyA inhibitor: inactive; hcDAF12 agonist: inactive; ssDAF-12 act: inactive; DAX1 inh-2: inactive; hgDAF-12 ag: inactive

What do the screens show for `O=C(CCS(=O)(=O)c1cc2c(cc1Cl)NC(=O)CO2)NCc1ccc(F)cc1`?
DAX1 inh-1: inactive; PolyA inhibitor: inactive; hcDAF12 agonist: inactive; ssDAF-12 act: inactive; DAX1 inh-2: inactive; hgDAF-12 ag: inactive

Results for O=C1CCc2cc(S(=O)(=O)N3CCN(c4ccccc4Cl)CC3)ccc2N1 ?
DAX1 inh-1: inactive; hcDAF12 agonist: inactive; ssDAF-12 act: inactive; hgDAF-12 ag: inactive

Results for Oc1ccc(/C=N/Nc2ncc(Cl)cc2Cl)cc1 ?
DAX1 inh-1: inactive; PolyA inhibitor: inactive; hcDAF12 agonist: inactive; ssDAF-12 act: inactive; DAX1 inh-2: inactive; hgDAF-12 ag: inactive

Results for Cn1cc(Br)c(C(=O)Nc2nccs2)n1 ?
DAX1 inh-1: inactive; PolyA inhibitor: inactive; hcDAF12 agonist: 5.6; ssDAF-12 act: inactive; DAX1 inh-2: inactive; hgDAF-12 ag: inactive

How did CCn1c(=O)n(CC(=O)N2CCC(C)CC2)c(=O)c2ccccc21 do in these assays?
DAX1 inh-1: inactive; hcDAF12 agonist: inactive; ssDAF-12 act: inactive; hgDAF-12 ag: inactive

Results for CCOC(=O)C1CCCN(C(=O)c2ccc3oc(Cc4ccccc4)nc3c2)C1 (stereo not given) ?
DAX1 inh-1: inactive; PolyA inhibitor: inactive; hcDAF12 agonist: inactive; ssDAF-12 act: inactive; DAX1 inh-2: inactive; hgDAF-12 ag: 11.4

What do the screens show for `CSc1nsc(/C=C/Nc2ccc(C)cc2)c1C#N`?
DAX1 inh-1: inactive; PolyA inhibitor: inactive; hcDAF12 agonist: 6.5; ssDAF-12 act: 2.4; DAX1 inh-2: inactive; hgDAF-12 ag: inactive

How did COc1ccc(C2/C(=C(\O)c3cccc(OC)c3)C(=O)C(=O)N2c2ccccn2)cc1 (stereo not given) do in these assays?
DAX1 inh-1: inactive; PolyA inhibitor: inactive; hcDAF12 agonist: inactive; ssDAF-12 act: inactive; DAX1 inh-2: 6.8; hgDAF-12 ag: inactive

Results for C[C@@H]1COc2cccc(N3CCCC3)c2S(=O)(=O)N1 ?
DAX1 inh-1: inactive; hcDAF12 agonist: inactive; ssDAF-12 act: inactive; hgDAF-12 ag: inactive

Results for FC(F)(F)c1cccc(-c2cc3nc(NCCCn4ccnc4)ccn3n2)c1 ?
DAX1 inh-1: inactive; hcDAF12 agonist: inactive; ssDAF-12 act: inactive; hgDAF-12 ag: inactive

How did CC1(C)CC(=O)c2cnc(N3CCc4ccccc43)nc2C1 do in these assays?
DAX1 inh-1: inactive; PolyA inhibitor: inactive; hcDAF12 agonist: 6.4; ssDAF-12 act: inactive; DAX1 inh-2: inactive; hgDAF-12 ag: inactive

What do the screens show for `CSc1cccc(NC(=S)N(CCC(C)C)C(C)c2ccncc2)c1` (stereo not given)?
DAX1 inh-1: inactive; PolyA inhibitor: inconclusive; hcDAF12 agonist: inactive; ssDAF-12 act: inactive; DAX1 inh-2: 4.7; hgDAF-12 ag: inactive

How did COc1ccc(C(=O)NCCSc2ccccn2)cc1 do in these assays?
DAX1 inh-1: inactive; PolyA inhibitor: inactive; hcDAF12 agonist: 6.4; ssDAF-12 act: inactive; DAX1 inh-2: inactive; hgDAF-12 ag: 11.7

What do the screens show for `Cc1nnc(SCC(=O)N(C)c2ccccc2)n1-n1cccc1`?
PolyA inhibitor: inactive; DAX1 inh-2: 4.7

How did COc1cccc(NC(=O)Nc2c(-c3ccc(C(F)(F)F)cc3)nc3ncccn23)c1 do in these assays?
DAX1 inh-1: inactive; hcDAF12 agonist: inactive; ssDAF-12 act: inactive; hgDAF-12 ag: inactive

What do the screens show for `CC(NC(=O)c1cccnc1Sc1ccccc1)c1ccc(S(N)(=O)=O)cc1` (stereo not given)?
DAX1 inh-1: inactive; PolyA inhibitor: inactive; hcDAF12 agonist: inactive; ssDAF-12 act: inactive; DAX1 inh-2: inactive; hgDAF-12 ag: inactive

What do the screens show for `C[C@@H]1[C@@H](O)C[C@@]2(CC(=O)c3ccccc3O2)O[C@H]1c1ccccc1`?
DAX1 inh-1: inactive; hcDAF12 agonist: inactive; ssDAF-12 act: inactive; hgDAF-12 ag: inactive

How did Cc1ccc(C(=O)NCCNC(=O)COc2ccc(C)c(C)c2)cn1 do in these assays?
DAX1 inh-1: inactive; PolyA inhibitor: inactive; hcDAF12 agonist: inactive; ssDAF-12 act: inactive; DAX1 inh-2: inactive; hgDAF-12 ag: inactive

How did CCOC(=O)C(NC(=O)Nc1ncccn1)(Oc1ccccc1)C(F)(F)F (stereo not given) do in these assays?
DAX1 inh-1: 4.2; PolyA inhibitor: inactive; hcDAF12 agonist: inactive; ssDAF-12 act: inactive; DAX1 inh-2: inactive; hgDAF-12 ag: inactive

Results for CCn1c(COc2ccc(C)cc2)nnc1SCC(=O)Nc1ccccc1-c1ccccc1 ?
DAX1 inh-1: inactive; hcDAF12 agonist: inactive; ssDAF-12 act: inactive; hgDAF-12 ag: inactive

What do the screens show for `Cc1ccc2c(c1)CCCN2CC(=O)N(C)c1c(N)n(Cc2ccccc2)c(=O)[nH]c1=O`?
DAX1 inh-1: inactive; hcDAF12 agonist: inactive; ssDAF-12 act: 1.3; DAX1 inh-2: inactive; hgDAF-12 ag: inactive

Results for C/C(=N\NC(=O)c1ccco1)c1ccc(-c2ccccc2)cc1 ?
DAX1 inh-1: inactive; PolyA inhibitor: inactive; hcDAF12 agonist: inactive; ssDAF-12 act: inactive; DAX1 inh-2: inactive; hgDAF-12 ag: 12.8

How did O=C(CCCN1C(=O)/C(=C\c2ccccc2)SC1=S)Nc1cccc(C(=O)O)c1 do in these assays?
DAX1 inh-1: inactive; PolyA inhibitor: inactive; hcDAF12 agonist: inactive; ssDAF-12 act: inactive; DAX1 inh-2: inactive; hgDAF-12 ag: inactive

How did CCOC(=O)COc1ncn(-c2ccccc2)n1 do in these assays?
DAX1 inh-1: inactive; PolyA inhibitor: inactive; hcDAF12 agonist: inactive; ssDAF-12 act: inactive; DAX1 inh-2: inactive; hgDAF-12 ag: inactive

Results for O=C(CN1CCN(S(=O)(=O)c2ccc3c(c2)OCCCO3)CC1)N1CCc2ccccc21 ?
DAX1 inh-1: inactive; hcDAF12 agonist: inactive; ssDAF-12 act: inactive; DAX1 inh-2: inactive; hgDAF-12 ag: inactive

Results for O=C(OCc1nc2ccccc2s1)c1ccc(Br)s1 ?
DAX1 inh-1: inactive; PolyA inhibitor: inactive; hcDAF12 agonist: inactive; ssDAF-12 act: 1.1; DAX1 inh-2: inactive; hgDAF-12 ag: inactive

Assay outcomes: PubChem BioAssay, several laboratories
